FUS yeast rescue – qHTS for Suppressors of FUS Proteinopathy: Primary screen using FUS-linked yeast assay; actives 0.24% (n = 390,000); Potency, µM (doses to about 76.6 µM), most hits filed as activators; AID 1347120, 2019; S. cerevisiae FUS-expressing, growth rescue, OD600, 24 h;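 further: plate controls were DMSO vehicle for no effect and reference control for full effect; nearly all actives have a fitted effect of over 55% in size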
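FUS-expressing yeast, raffinose-pregrown, induced in 2% galactose minimal medium at OD 0.005; compounds in a dilution series, 24hr at 30C. Growth restoration read as absorbance at 600 nm. CP55940 positive control, DMSO negative.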
Abeta yeast res – qHTS for compounds that reverse cellular toxicity of Amyloid beta (A-beta) peptide in yeast: Primary Screen; yeast expressing A-beta42, growth rescue, OD600, 48 h; response scale: 0% DMSO, 100% iron-clioquinol control; actives 0.063% (n = 410,000); AID 1347071, 2019; Potency, µM (highest dose often 46.1 µM), hits mostly activators; further: nearly all actives have a fitted effect of over 55% in size
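Yeast growth medium received pinned compounds, then yeast cells expressing toxic A-beta were added; plates incubated at 30 C for 48 hr. Growth read as absorbance at 600 nm, normalized to DMSO and equimolar FeCl3 plus clioquinol controls.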
Mito fusion yeast – qHTS Assay for Small Molecule Inhibitors of Mitochondrial Division or Activators of Mitochondrial Fusion | Potency, µM (titrated, usually from 46.1 µM), for the others: at the top dose growth rescue (activation), usual class: activators | S. cerevisiae fusion-defective mutant growth rescue, CellTiterGlo 48 h | actives 0.23% (n = 320,000) | AID 485298, 2010; further: % of control where 0% means no effect; nearly all actives have a fitted effect of over 45% in size
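Temperature-sensitive fusion-defective S. cerevisiae (e.g. fzo1-1, mgm1-5) were grown with compound in YPEG medium (3% ethanol, 3% glycerol) for 48 hours at 37C. Growth rescue was measured as viability by CellTiterGlo luminescence after 10 minutes at ambient.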
TDP-43 yeast inh – qHTS of TDP-43 Inhibitors; TDP-43 expressing yeast growth rescue, BacTiter-Glo, 24 h; Potency, µM (series often up to 46.1 µM), inactives show at the top dose growth rescue (activation), usual class: activators; actives 1.8% (n = 410,000); AID 652104, 2013; further: % of control where 0% means no effect; nearly all actives have a fitted effect of over 50% in size
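Cell-based yeast growth screen: TDP-43 expression induced in galactose, inoculum OD600=0.02 after raffinose pregrowth to mid-log. Read-out BacTiter-Glo luminescence at 24 hr, 30 deg C; inhibition of toxicity seen as signal increase.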
aSyn yeast inh – qHTS of alpha-syn Inhibitors. Yeast expressing alpha-synuclein, growth rescue, BacTiter-Glo, 24 h. Potency, µM (doses to about 46.1 µM), for inactives: at the top dose growth rescue (activation), actives largely listed as activators. actives 0.14% (n = 370,000). AID 652106, 2013; further: % of control where 0% means no effect; nearly all actives have a fitted effect of over 65% in size
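Galactose-induced alpha-syn yeast (OD600=0.02, raffinose-pregrown) + pinned cpd, 24 hr, 30 deg C; growth by BacTiter-Glo luminescence. Growth restoration scores as activation.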
* hit, by the source's call; i = inactive; ? = inconclusive; nt = no result shown; [ ] = remark or other dose. Most compounds without a hit are left out; they make up all but 2.2% or so of the library. The call rests on the fitted dose curve; in most records, active means well fitted curve in the direction sought with a large enough effect; inconclusive means small, poorly fitted or top-dose-only effect, or another doubt; inactive means no such curve, though single readings can be large; an effect the other way counts as inactive or inconclusive. Potency means the concentration at half of the fitted maximal effect.

SMILES	FUS yeast rescue	Abeta yeast res	Mito fusion yeast	TDP-43 yeast inh	aSyn yeast inh
CCOC(=O)Nc1cccc(Nc2ccccc2)c1	i	i	11.6%	14.1µM*	-15.4%
COCCCNc1cc(C)nc2ccccc12	i	i	1.3%	2.7%	0.1%
Nc1ccc2c(c1)CC(=O)c1ccccc1S2	i	?	20.0%	9.7%	14.6%
O=C(CSc1nnc(-c2ccco2)n1-c1ccc(Cl)cc1)Nc1ccc(S(=O)(=O)Nc2nccs2)cc1	25.1µM*	nt	nt	nt	nt
COc1ccc(-c2csc(C(NC(C)=O)c3cccc(F)c3)n2)cn1 (stereo not drawn)	i	i	nt	7.7%	1.7%
CCOC(=O)CC(NS(=O)(=O)c1ccc2[nH]c3c(c2c1)CCCC3)c1ccccc1Cl (stereo not drawn)	?	i	nt	20µM*	15.8µM*
CCc1nn(CCCC(=O)NC2CCCCC2C)c(=O)c2cc3occc3n12 (stereo not drawn)	i	i	nt	22.4µM*	4.4%
COc1cccc(CNC(=O)c2cccc(NC(=O)c3nsc4ccccc34)c2)c1	i	i	nt	35.5µM*	nt
CC(=O)c1cccc(S(=O)(=O)Nc2ccc3nc(C)sc3c2)c1	i	i	0.9%	19.9%	1.0%
Cc1oc(-c2ccccc2)nc1C(=O)OCC(=O)NCc1ccc(Cl)cc1	i	i	5.1%	14.1%	6.1%
CCOC(=O)c1nc(NCCc2ccccc2)sc1C	i	i	19.6%	12.6µM*	-17.3%
Cc1cccc(Cn2cc(S(=O)(=O)c3ccc(Cl)cc3)c(=O)c3cc4c(cc32)OCO4)c1	i	i	nt	0.9%	nt
CC(C)c1ccc(-c2noc(SCC(=O)N3CCCCC3C)n2)cc1 (stereo not drawn)	i	i	nt	?	nt
COc1ccc(Cl)cc1NC(=O)c1cnc2sc(N3CCOCC3)nn2c1=O	i	i	nt	15.6%	nt
O=C(COC(=O)/C=C/c1ccccc1)NC1CC1	i	i	5.7%	17.8%	-10.1%
CCC(C(=O)Nc1cc(C)ccc1C)n1c(=O)c(C(F)(F)F)nc2ccccc21 (stereo not drawn)	i	i	nt	-1.8%	nt
Cc1csc(NC(=O)c2sc3nc(-c4cccs4)ccc3c2N)n1	i	i	11.2µM*	-18.5%	8.6%
CCn1cc(C(=O)NCCc2ccccc2C)c(=O)c2ccc(C)nc21	i	i	4.3%	0.0%	0.2%
Cc1nc(-c2ccc(F)cc2)sc1CCNC(=O)C(=O)Nc1ccc2c(c1)OCO2	i	i	nt	11.0%	nt
COc1cccc(C(c2sc3nc(-c4ccco4)nn3c2O)N2CCN(c3ccccc3F)CC2)c1 (stereo not drawn)	8.91µM*	i	nt	11.2µM*	nt
COc1ccc([C@H]2CC(=O)C=C(c3cccc(Cl)c3)C2)cc1OC	i	i	?	22.4µM*	10.1%
O=C(N/N=C\c1ccccn1)C1COc2cc3ccccc3cc2O1 (stereo not drawn)	i	?	12.2%	8.9%	20µM*
Cc1cc(NC(=O)c2ccccc2F)n(-c2nc3ccccc3[nH]2)n1	i	i	19.3%	10.4%	-6.6%
CCc1ccc(-c2csc(NC(=O)C3=COCCO3)n2)cc1	i	i	?	17.8µM*	7.3%[1.84 µM]
Brc1ccc(Nc2nc(-c3cccnc3)cs2)cc1	i	i	7.0%	11.2µM*	-10.9%
SMILES	FUS yeast rescue	Abeta yeast res	Mito fusion yeast	TDP-43 yeast inh	aSyn yeast inh
Cc1ccc(Cl)cc1NC(=O)C(NS(=O)(=O)c1ccc2c(c1)CCC(=O)N2)c1ccccc1 (stereo not drawn)	i	i	nt	-2.7%	nt
Cc1ccc(OCC(=O)Nc2nnc(SCc3cc(=O)n4cc(C)ccc4n3)s2)cc1	i	i	nt	10.8%	nt
Cc1ccc(OCc2occc2C(=O)O)cc1	i	i	nt	14.1µM*	4.9%
Nc1cccc(Oc2c(F)c(F)c(Oc3cccc(N)c3)c(F)c2F)c1	i	i	?	5.62µM*	-13.1%
Cc1cccc(N2CCN(c3ncnc4c3nc3n4CCCCC3)CC2C)c1 (stereo not drawn)	i	i	nt	?	nt
NC(=O)Nc1ccc(Nc2ccccc2)cc1	i	i	2.6%	21.6%	-2.2%
CC(OC(=O)c1ccccc1OCCOc1ccccc1)C(=O)Nc1ccc(Br)cc1 (stereo not drawn)	nt	nt	nt	nt	0.0%
Cc1ccc(Cl)cc1N1CCN(C(=O)c2noc3c2CCCC3)CC1	i	i	nt	22.4µM*	nt
Cc1ccc(N2CC(NC(=O)c3ccc(S(=O)(=O)N(C)C)cc3)CC2=O)cc1C (stereo not drawn)	i	i	nt	21.2%	nt
COc1ccc(CNc2nc(Cl)nc3nc[nH]c23)cc1	nt	nt	nt	nt	-4.6%
CCC(C)Sc1nnc(NC(=O)c2ccco2)s1 (stereo not drawn)	i	i	nt	12.6µM*	-24.0%
C=CCn1c(Cn2c(-c3cnccn3)nc3ccccc32)nc2ccccc21	i	i	nt	-1.9%	-0.6%
S=C(NCc1ccccc1)NCc1ccccc1Cl	i	12.6µM*	-9.0%	?	0.4%
Cc1ccc(-c2ccnc3nc(-n4cccc4)nn23)o1	i	i	7.3%	35.5µM*	-3.3%
CCC(=O)N1N=C(c2cccs2)CC1c1ccc(C)cc1 (stereo not drawn)	i	i	9.4%	20µM*	15.7%
COc1ccccc1OCCNS(=O)(=O)c1ccc2oc3ccccc3c2c1	i	i	-3.4%	15.8µM*	?
O=C(CN1C(=O)NC(Cc2ccccc2)C1=O)Nc1ccc(F)c(F)c1F (stereo not drawn)	nt	i	-1.0%	9.2%	4.5%
COC(=O)[C@H]1C[C@]2(C(/C=C(\C)CCC=C(C)C)S(=O)(=O)c3ccccc3)c3ccccc3N[C@H]2N1 (stereo partly drawn)	i	nt	nt	nt	nt
O=C1C=C(c2ccccc2C(F)(F)F)C[C@@H](c2ccc3c(c2)OCO3)C1	i	i	29.8%	17.8µM*	14.9%
O=C(COC(=O)c1cc(-c2ccccc2)nc2ccccc12)NC1CC1	?	i	nt	35.5µM*	-0.7%[1.84 µM]
O=C(Cc1csc2ccccc12)NCc1ccc(F)cc1	i	i	nt	12.6µM*	nt
CC(=O)n1c(=O)c2ccccc2c(=O)n1-c1ccccc1	i	i	15.1%	3.16µM*	-17.4%
COc1ccccc1-c1cc(NC=O)c2ncc(-c3cccc(C(F)(F)F)c3)n2c1	i	i	nt	22.4µM*	13.8%

Assay outcomes deposited in PubChem BioAssay by National Center for Advancing Translational Sciences (NCATS).
